Columns and labels:
Assay in all cases: PBM binding z-score (relative to random genomic background probes); higher = stronger binding; sequences stand for … in GC…GCGATTGACAGCGTAGAATGAAGG
[1] = system: FXR:RXRa (NR concentration 270 nM, RXRa partner concentration 90 nM)
Method in brief: (§1)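 The probes on custom Agilent 4×180K protein-binding microarrays were double-stranded, with 34-nt variable regions bearing direct-repeat seeds, single-nucleotide variants, half-site ablations and random human genomic background sequences. Incubation lasted 1 h with ligand-free nuclear receptor dimers in PBS pH 7.4, 2% milk, 0.02% Triton X-100, 1 mM DTT, 0.2 mg/mL BSA and 0.4 mg/ml salmon testes DNA. Antibodies against each partner (one per run) detected bound dimers, and fluorescence scans were regression-normalized. Binding z-scores take the random background probes as reference.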

[2] = system: LXRa:RXRa (NR concentration 270 nM, RXRa partner concentration 90 nM)
Method in brief: as §1

[3] = system: LXRa homodimer (NR concentration 270 nM)
Method in brief: as §1

[4] = system: LXRb:RXRa (NR concentration 270 nM, RXRa partner concentration 90 nM)
Method in brief: as §1

[5] = system: LXRb homodimer (NR concentration 270 nM)
Method in brief: as §1

[6] = system: PPARa:RXRa (NR concentration 270 nM, RXRa partner concentration 90 nM)
Method in brief: as §1

[7] = system: PPARg:RXRa (NR concentration 180 nM, RXRa partner concentration 90 nM)
Method in brief: as §1

[8] = system: PPARg:RXRa 270nM:90nM, anti-RXR (NR concentration 270 nM, RXRa partner concentration 90 nM)
Method in brief: as §1

[9] = system: PPARg:RXRa 30nM:10nM, anti-RXR (NR concentration 30 nM, RXRa partner concentration 10 nM)
Method in brief: as §1

[10] = system: PPARg:RXRa 90nM:30nM, anti-RXR (NR concentration 90 nM, RXRa partner concentration 30 nM)
Method in brief: as §1

Sequence | PBM binding z-score [1] | PBM binding z-score [2] | PBM binding z-score [3] | PBM binding z-score [4] | PBM binding z-score [5] | PBM binding z-score [6] | PBM binding z-score [7] | PBM binding z-score [8] | PBM binding z-score [9] | PBM binding z-score [10]
CAAACTAGGTCCAAGGTCAAAGTCGAGCCAACCA | 3.97 | 3.48 | 1.97 | 3.75 | 0.508 | 5.32 | 9.35 | 7.68 | 7.65 | 8.28
GCTAGCAGGCCATTTGGGTGACTCAATGACGGGC | -0.535 | -0.729 | -0.901 | -1.05 | -1.19 | 0.031 | 0.218 | -0.431 | -0.682 | -0.48
TTACCAAGGTGAAGGTCGTTGAACCCTCTGTAGA | 3.72 | 3.95 | 1.78 | 2.99 | -0.723 | 3.27 | 3.46 | 4.28 | 2.15 | 3.9
ACTCGGAGTACAAAGGTCAGAGCTACGCCAGTGA | 4.23 | 4.12 | 1.57 | 3.56 | 0.437 | 5.17 | 8.46 | 7.54 | 7.42 | 8.33
ATCTCTAGGTAAAGATGGTTCAGTGAATGCAAAT | -0.0028 | 0.987 | 0.171 | 0.3 | 0.169 | 0.594 | 0.37 | 0.607 | 0.44 | 0.679
ACTAGCAGGCCAAGTTTGCGTCACTCAAACAAAG | -0.42 | -0.547 | -0.38 | -0.386 | -0.402 | -0.395 | -0.346 | -0.378 | -0.74 | -0.227
CTCGAAAGGTCGTGCTCAGGAGAGTATACCAAAC | 4.89 | 3.56 | 0.247 | 3.12 | 0.29 | 4.7 | 2.62 | 3.59 | 1.02 | 2.48
CGTGCAAGGTCATAGGAGGTCAGTGAAGACAGAT | 7.84 | 7.38 | 4.92 | 6.31 | 1.2 | 5.98 | 6.01 | 6.37 | 2.92 | 5.01
TCTCGGAGGACACGAAAGGTCAGAGCACGACATC | 2.91 | 3.73 | 3.12 | 3.29 | 0.0344 | 3.63 | 1.64 | 2.76 | 2.25 | 2.42
TAGTCTAGGTCATGCGGGCCAGTATAGTGTCGGC | 4.02 | 3.48 | 1.36 | 1.76 | 1.87 | 3.92 | 4.97 | 4.56 | 1.78 | 3.81
CCTGCTAGGTCATGGTAAGCTAATCTACAGTATG | 3.82 | 2.46 | 0.0967 | 1.86 | -0.0761 | 3.64 | 2.48 | 2.64 | 0.993 | 1.66
TAGCCTAGGTCATGCGGGCCATTATAGTGTCGGC | 4.23 | 3.27 | 0.473 | 1.96 | -0.482 | 3.6 | 2.62 | 2.47 | 0.148 | 1.56
GCTAGTTGCTCAGTAAAAGGTCACACACCGGTCG | 3.27 | 4.03 | 4.51 | 4.02 | 0.393 | 4.42 | 2.23 | 3.52 | 1.06 | 2.88
CGTCCAAGGTCTTAGGAGGTCAGTGAAGACAGAT | 1.69 | 3.12 | 0.984 | 2.03 | -0.404 | 2.28 | 0.427 | 1.06 | 0.0477 | 0.43
CCTACCGGGCCAAAGGTCATTGATTCCAATGCTC | 4.82 | 5.29 | 3.7 | 4.97 | 0.797 | 5.89 | 9.76 | 9.09 | 7.65 | 9.83
GCTCGGAGTACAAGGTCAGAGCTTTGTCCGTAGA | 1.17 | 1.6 | 0.0814 | 1 | -0.761 | 2.17 | 0.501 | 1.48 | -0.171 | 0.497
TCATATAGGTAATACAGGCGAAAGTCGGCATCTA | 0.743 | 0.759 | 0.19 | 0.501 | -0.147 | 1.06 | 0.851 | 2.29 | 4.01 | 3.08
CCTCGGAGGACAACAGGAGGTCAGGGCTGCCAGA | 1.17 | 1.84 | 1.45 | 1.14 | -0.784 | 2.09 | 0.517 | 0.522 | -0.226 | 0.18
CGAACTAAGTCAGAACAGGACAGTGAAGGATGAT | -0.105 | -0.427 | 0.0634 | -0.842 | -0.576 | -0.444 | 0.514 | -0.265 | 0.171 | -0.00279
ATATGTAGGTTATCTGGTCATTCAGTTTGCGCAT | 1.2 | 1.28 | 1.15 | 1.21 | 0.901 | 3.58 | 5.56 | 4.79 | 2.32 | 4.3
CCTATTAGTGGACCATAAGGGCAACCGAAGCTCG | 0.107 | 0.131 | 0.000985 | 0.0463 | 0.134 | 0.591 | 0.711 | 1.08 | 0.116 | 0.489
CAGCCTAGGCCAGGGCCAGTATAGGAGGAACGTT | -0.702 | -1.16 | -0.761 | -1.14 | -1.72 | -0.754 | 0.0393 | -1.36 | -0.853 | -1.1
CAAACTAGGTCAAGCGGTCAAAGTCCGCTTCCCG | 5.13 | 4.54 | 4.1 | 2.97 | 0.774 | 5.57 | 8.35 | 7.55 | 5.13 | 7.38
TAGCCTAGGTCATGCGGGCCAGTAAAGTGTCGGC | 3.65 | 3.17 | -0.0418 | 1.66 | -0.608 | 3.69 | 2.07 | 2.27 | -0.0823 | 1.37

From the supplement of paper PMC6555819
